Results as given in PubChem BioAssay (NCI).
This is part of a sample that, as a whole, favours compounds with a hit. Of some 83,000 tested, about 20% had one in any assay.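 48-hour exposure, single concentration, 96-well plates; percent growth endpoint where 0 means no net growth. Active: below 10.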 A number with no mark means an inactive call. Active and inactive are the calls of the source.

How the values were obtained:
Assay in all cases: NCI-60 one-dose screen, 48 h (100 = growth as untreated, 0 = no growth, -100 = all killed)
DU-145 prostate = details: 10 µM unless noted
K-562 leukemia = details: 10 µM unless noted
MALME-3M melanoma = details: 10 µM unless noted
MDA-MB-231 breast = details: 10 µM unless noted
RXF 393 renal = details: 10 µM unless noted
SF-268 CNS = details: 10 µM unless noted
SF-295 CNS = details: 10 µM unless noted
SF-539 CNS = details: 10 µM unless noted
UACC-257 melanoma = details: 10 µM
M14 melanoma = details: 10 µM unless noted
HCT-15 colon = details: 10 µM unless noted
HT29 colon = details: 10 µM unless noted
SNB-75 CNS = details: 10 µM unless noted
SNB-19 CNS = details: 10 µM unless noted
U251 CNS = details: 10 µM unless noted
PC-3 prostate = details: 10 µM unless noted
SK-MEL-5 melanoma = details: 10 µM unless noted
UACC-62 melanoma = details: 10 µM unless noted
LOX IMVI melanoma = details: 10 µM unless noted
SK-MEL-28 melanoma = details: 10 µM unless noted

SMILES | growth (DU-145 prostate) [%] | growth (K-562 leukemia) | growth (MALME-3M melanoma) | growth (MDA-MB-231 breast) [%] | growth (RXF 393 renal) [%] | growth (SF-268 CNS) [%] | growth (SF-295 CNS) | growth (SF-539 CNS) | growth (UACC-257 melanoma) | growth (M14 melanoma) | growth (HCT-15 colon) | growth (HT29 colon) | growth (SNB-75 CNS) [%] | growth (SNB-19 CNS) [%] | growth (U251 CNS) [%] | growth (PC-3 prostate) [%] | growth (SK-MEL-5 melanoma) | growth (UACC-62 melanoma) | growth (LOX IMVI melanoma) | growth (SK-MEL-28 melanoma)
O=C(NNc1nc2cc(F)ccc2n2cncc12)c1cnccn1 | 26.6 | 23.9% | 29.5% | 34.1 | 68.6 | 28.3 | 0.0659% (active) | 30.1% | 36.5% | 0.271% (active) | 27.9% | 33.1% | 75.1 | 33.7 | 29.8 | 44.6 | -11.6% (active) | 17.5% | 13.7% | 26%
CC1(C)CC[C@]2(C(=O)O)CC[C@]3(C)C(=CCC4[C@@]5(C)C[C@@H](O)[C@@H]6OC(c7cccc([N+](=O)[O-])c7)OC[C@@]6(C)C5CC[C@]43C)C2C1 (stereo not given in full) | 60.1 | 44.9% | 86.7% | 82 | 85.3 | 74.6 | 36.8% | 83.7% | 103% | 72.8% | 37.6% | 59% | 84.4 | 61.9 | 41.5 | 65 | 64.5% | 69.2% | 42.7% | 87.4%
C/C(=C(/c1ccc(O)cc1)c1ccc(OCCN(C)C)cc1)c1ccc(Cl)cc1 | 65.2 | 0.0711% (active) | -47.9% (active) | 31.1 | 30.3 | 61.8 | 80.9% | -18.4% (active) | -66.6% (active) | -70.7% (active) | -26.8% (active) | -51.3% (active) | 63.8 | 59.7 | 35.3 | 52.1 | 42.9% | -27.3% (active) | -22.2% (active) | -74.1% (active)
CSc1nccc(-c2c(-c3ccc(F)c(OCc4ccc(F)cc4)c3)nc3sccn23)n1 | 88.5 | 59.7% | 104% | 65.8 | 84 | 83.9 | 80.3% | 73.3% | 64.4% | 89% | 64.6% | 67.8% | 113 | 72.6 | 60.2 | 55.2 | 19.2% | 38% | 74% | 87.5%
O=C1CSC(=O)N1Cc1cc2ccccc2nc1Cl | 104 | 99.8% | 94.2% | 103 | 96 | 99.1 | 101% | 108% | 103% | 103% | 101% | 107% | 84.7 | 99.8 | 97.6 | 96.8 | 99.7% | 93.9% | 97.4% | 109%
Cc1cc(C(=O)Nc2ccc(SC#N)cc2)c(C)o1 | 104 | 93.3% | 107% | 92.4 | 66.5 | 66.6 | 92.4% | 98.8% | 111% | 101% | 82.1% | 106% | 104 | 90.7 | 76 | 73.9 | 99.6% | 93.1% | -41.2% (active) | 104%
COc1ccc(CCN2C(=O)CSC2=S)cc1OC | 18.9 | 64.8% | 95.6% | 80.4 | 59.2 | 100 | 102% | 93.9% | 96.4% | 94.3% | 84% | 109% | 112 | 99.9 | 99.5 | 91.2 | 85.2% | 97% | 56.6% | 102%
